# PubChem BioAssay (NCATS)
# Results filed as inconclusive are left out. Values without a mark were called inactive. Calls of active or inactive are those of the source. Calls come from the whole dose curve; as a rule, active = well fitted inhibition curve with a large enough effect; inconclusive = small, poorly fitted or top-dose-only effect; inactive = flat fitted curve, though single readings scatter.
# Biological target: Voltage-gated inwardly rectifying potassium channel KCNH2 (Homo sapiens) (UniProt Q12809)
# Sequence (Q12809 whole entry, looked up): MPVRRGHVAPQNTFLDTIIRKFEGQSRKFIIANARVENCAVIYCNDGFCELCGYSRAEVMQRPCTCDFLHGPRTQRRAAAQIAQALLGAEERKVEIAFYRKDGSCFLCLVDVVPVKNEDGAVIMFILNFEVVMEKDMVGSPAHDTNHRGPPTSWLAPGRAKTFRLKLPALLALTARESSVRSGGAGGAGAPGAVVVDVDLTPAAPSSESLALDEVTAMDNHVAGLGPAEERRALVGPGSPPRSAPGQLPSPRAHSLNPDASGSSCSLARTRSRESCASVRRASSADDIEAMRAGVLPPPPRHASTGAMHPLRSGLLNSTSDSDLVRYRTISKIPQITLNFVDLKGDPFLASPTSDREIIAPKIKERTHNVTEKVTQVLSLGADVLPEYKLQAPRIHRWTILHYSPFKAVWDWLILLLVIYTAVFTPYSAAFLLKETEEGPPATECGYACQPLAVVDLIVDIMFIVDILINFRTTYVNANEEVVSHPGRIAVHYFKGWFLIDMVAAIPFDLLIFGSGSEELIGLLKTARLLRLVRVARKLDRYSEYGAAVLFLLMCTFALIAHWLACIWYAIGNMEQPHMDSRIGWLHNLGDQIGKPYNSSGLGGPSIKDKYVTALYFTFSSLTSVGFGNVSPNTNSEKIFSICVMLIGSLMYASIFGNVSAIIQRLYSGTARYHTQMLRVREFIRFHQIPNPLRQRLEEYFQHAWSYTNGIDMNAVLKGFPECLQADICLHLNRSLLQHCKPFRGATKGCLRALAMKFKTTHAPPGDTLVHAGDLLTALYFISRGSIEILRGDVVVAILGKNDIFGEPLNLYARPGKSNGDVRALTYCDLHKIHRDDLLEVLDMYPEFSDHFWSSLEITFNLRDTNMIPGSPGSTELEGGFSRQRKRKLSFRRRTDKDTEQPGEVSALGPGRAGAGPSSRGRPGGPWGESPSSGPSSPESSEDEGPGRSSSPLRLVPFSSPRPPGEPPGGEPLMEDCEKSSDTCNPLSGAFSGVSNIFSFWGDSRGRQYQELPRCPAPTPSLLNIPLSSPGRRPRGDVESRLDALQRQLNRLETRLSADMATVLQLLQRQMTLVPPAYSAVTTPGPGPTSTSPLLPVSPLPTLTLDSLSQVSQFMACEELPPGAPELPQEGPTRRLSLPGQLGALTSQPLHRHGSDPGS
# Assay: qHTS Assay for Small Molecule Inhibitors of the Human hERG Channel Activity (AID 588834);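 note: lower thallium flux fluorescence means stronger hERG block; nearly all actives have a fitted effect of over 50% in size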; for activity change, negative = inhibition: top concentration of the series differs between compounds
# Conditions: U2OS BacMam hERG, FluxOR thallium flux fluorescence; series mostly up to 46.1 µM; activity change, negative = inhibition: at the top concentration
# Source text: NIH Chemical Genomics Center [NCGC]
# National Institutes of Environmental Health Sciences [NIEHS]
# National Toxicology Program [NTP]
# We have developed a 1536-well cell-based assay for quantitative high throughput screening (qHTS) to determine in vitro hERG channel blockage as a measure of cardio toxicity with small molecules. This particular assay uses the U2OS cell line which is derived from human osteosarcoma.
# NCGC Assay Protocol Summary:
# HERG assay (FluxORTM thallium flux assay) was initially developed by Invitrogen/Molecular Probes, and then miniaturized into 1536-well plate in a homogeneous format by NCGC. This assay measures the activity of potassium channel using thallium dye (FluxOR) flux as surrogate measurement for potassium into the cells with a FDSS-7000 kinetic plate reader (Hamamatsu Corp., Hamamatsu City, Japan). The hERG ion channel is transduced into mammalian cells (U2OS) using a baculovirus (Bacmam) construct harboring the hERG K+ ion channel. So far we screened LOPAC1280 library (Sigma), the NTP collection of 1408 compounds, and the NCGC Pharmaceutical Collection (NPC), in which many well defined HERG blockers are present. The rank order potencies of many of these compounds are similar to that of other HERG assays (membrane potential, Rb+ flux, patch clamp, etc). This quick and homogeneous assay is also found to be sensitive, specific, and robust.
# Using the FluxORTM thallium flux assay, the activity of potassium channel using thallium dye (FluxOR) flux as surrogate measurement for potassium into the cells was measured in the U2OS cell line transduced with hERG K+ ion channel using a baculovirus (Bacmam) using Opti-MEM medium (Invitrogen) containing 2% fetal calf serum (FCS, HyCone) following loading buffer addition, compound treatment for around 10 minutes and finally adding stimulation buffer. The assay was performed in black clear Kalypsys 1536-well plates. In the screen, Astemizole was used as positive controls. Library compounds were measured for their ability to cause hERG channel blockage in the cell line, as reflected by a decrease in fluorescence intensity, in a concentration-dependent manner. […] AC50 values were determined from concentration-response data modeled with the standard Hill equation.
# qHTS protocol for hERG-U2OS cellular assay
# [Step] [Parameter] [Value] [Description]
# 1. Day 1: Replace medium in 70-80% confluent T225 flask with 2.5 mL of hERG-BacMam virus plus 12.5 mL of phosphate buffered saline (PBS) (corresponding roughly to a multiplicity of infection ratio of 100 virus particles/cell)
# 2. Incubation: 4 hrs @ room Temperature in Dark
# 3. Reagent; Remove virus; wash once with 25 ml DPBS
# 4. Reagent; 35 ml culture medium
# 5. Incubation; 37 °C overnight
# 6. Day2: Reagent; 3 uL; 2000 U2OS cells/well
# 7. Time; 4 hr; 37 °C incubation
# 8. Loading buffer; 1 uL; 0.7X;
# 9. Incubation: 1hr @ RT in Dark.
# 12. Time; 10min; 37 °C incubation
# 13. Read fluorescence Intensity on FDSS for 10 Sec with 1 sec interval
# 14. Reagent; 1 uL; stimulation buffer
# 15. Read fluorescence Intensity on FDSS for 2 min with 1 sec interval
# 16. Detection; Fluorescence Intensity; FDSS
# % is set by controls: 0 for no effect and ±100 for the full control effect; potency is the fitted concentration of half-maximal effect.
SMILES,"activity change, negative = inhibition",Potency
CC1(C)OC[C@@H]2O[C@@]3(C(=O)O)OC(C)(C)O[C@H]3[C@@H]2O1,-1.6%,
CCCc1ncc(C[n+]2ccccc2C)c(N)n1,18.7% [at 20.6 µM],
Nc1ccc(S(=O)(=O)Nc2cnc3ccccc3n2)cc1,-1.4%,
CN1CCN(c2c(F)cc3c(=O)c(C(=O)O)cn4c3c2SCC4)CC1,9.1%,
CCCCCCCCCCCCCCCCO,-11.6%,
COc1ccc2c(c1)c1c3n2CCN(C)C3=NCC1,,3.98 µM (active)
CC(=O)O[C@H]1C[C@@H]2CC[C@@H]3[C@H](CC[C@@]4(C)[C@H]3C[C@H]([N+]3(C)CCCCC3)[C@@H]4OC(C)=O)[C@@]2(C)C[C@@H]1N1CCCCC1,22.7%,
O=S(=O)(O)c1ccc(O)cc1,3.88%,
CCN[C@@H]1C[C@H](N)[C@@H](OC2OC(CN)=CCC2N)[C@H](O)[C@H]1O[C@H]1OC[C@](C)(O)[C@H](NC)[C@H]1O (stereo not given in full),16.3%,
FC1(F)C(F)(F)C(F)(F)C2(F)C(F)(F)C(F)(F)C(F)(F)C(F)(F)C2(F)C1(F)F (stereo not given),0.578%,
C#C[C@]1(O)CC[C@H]2[C@@H]3CCc4cc(OC)ccc4[C@H]3CC[C@@]21C,-25%,
Cn1c(=O)c2[nH]c(Br)nc2n(C)c1=O,13.9%,
NC(=O)n1c(O)c(C(=O)c2cccs2)c2cc(Cl)ccc21,13.7%,
CCOC(=O)C(C#N)=C(c1ccccc1)c1ccccc1,-25.9%,
CC(C)(C)NC[C@H](O)COc1cccc2c1CCCC2=O,6.09% [at 20.6 µM],
O=C(N/N=C/c1ccc([N+](=O)[O-])o1)c1ccc(O)cc1,-28.6% [at 20.6 µM],
CCc1cc(Cl)c(OC)c(C(=O)NC[C@@H]2CCCN2CC)c1O,,2.82 µM (active)
C[C@H]1[C@H]2CC[C@H]3[C@@H]4CC=C5C[C@@H](N(C)C)CC[C@]5(C)[C@H]4CC[C@]23CN1C,6.94%,
CCCCNC(=O)NS(=O)(=O)c1ccc(N)cc1,9.29%,
CCC1NC(=O)c2cc(S(N)(=O)=O)c(Cl)cc2N1 (stereo not given),15.2% [at 20.6 µM],

SMILES,"activity change, negative = inhibition",Potency
Cc1c(-c2ccccc2)oc2c(C(=O)OCCN3CCCCC3)cccc2c1=O,-13.4% [at 20.6 µM],
CC(C)CCCC(C)N (stereo not given),13.2%,
C=CCN1CCc2nc(N)sc2CC1,6.6%,
O=c1[nH]c(=O)n([C@H]2C[C@H](O)[C@@H](CO)O2)cc1F,0.535%,
O=C(O)C(Cc1cc(I)c(O)c(I)c1)c1ccccc1 (stereo not given),11.3%,
Nc1nc(Cl)nc2c1ncn2[C@@H]1O[C@H](CO)[C@@H](O)[C@@H]1F,7.1%,
NC(N)=NCc1cccc(I)c1,-2.8%,
C#C[C@]1(O)CC[C@H]2[C@@H]3CCC4=CC(=O)CC[C@@H]4[C@H]3CC[C@@]21CC,-6.77%,
CC[C@]12CCCN3CCc4c(n(c5ccccc45)C(=O)C1)[C@@H]32,,0.447 µM (active)
COc1cc(NS(=O)(=O)c2ccc(N)cc2)ncn1,-22.6% [at 20.6 µM],
NC(=O)C1(N2CCCCC2)CCN(CCCC(=O)c2ccc(F)cc2)CC1,,3.55 µM (active)
NS(=O)(=O)c1cc(C(=O)O)cc(N2CCCC2)c1Oc1ccccc1,-10.7% [at 20.6 µM],
CCCCN=C(N)N=C(N)N,3.31%,
O=C(O)c1ccc(S(=O)(=O)N(Cl)Cl)cc1,,inactive
CN(Cc1ccc(C(C)(C)C)cc1)Cc1cccc2ccccc12,,7.94 µM (active)
Cc1ccc(S(=O)(=O)NC(=O)NC2CCCC2)cc1,11.9%,
O=[N+]([O-])c1ccc(/C=N\O)o1,-0.594%,
CCCCCCCCCCCCSCCOCCO,4.74%,
CCN1/C(=C/C=C/c2sc3ccccc3[n+]2CC)Sc2ccccc21,,1.41 µM (active)
CCCCc1cc2ccccc2c(OCCN(C)C)n1,,7.94 µM (active)
